Test results from the supplement of paper PMC3334620.
The full ranking holds about 33,000 sequences; the median of “E-score (-0.5 to 0.5)” is about -0.01, and the highest 2% start at about 0.26. The list comes from a sample in which the highest values are over-represented; it also holds similar and randomly drawn sequences.

target: Ste12 (UniProt P13574); assay: PBM E-score (8-mer binding enrichment) (E-score (-0.5 to 0.5)); higher = stronger / more preferred TF binding; conditions: protein concentration: 200 nM; construct: GST-DNA-binding domain
Chain of UniProt P13574 (P13574 whole entry, the tested form may be a part): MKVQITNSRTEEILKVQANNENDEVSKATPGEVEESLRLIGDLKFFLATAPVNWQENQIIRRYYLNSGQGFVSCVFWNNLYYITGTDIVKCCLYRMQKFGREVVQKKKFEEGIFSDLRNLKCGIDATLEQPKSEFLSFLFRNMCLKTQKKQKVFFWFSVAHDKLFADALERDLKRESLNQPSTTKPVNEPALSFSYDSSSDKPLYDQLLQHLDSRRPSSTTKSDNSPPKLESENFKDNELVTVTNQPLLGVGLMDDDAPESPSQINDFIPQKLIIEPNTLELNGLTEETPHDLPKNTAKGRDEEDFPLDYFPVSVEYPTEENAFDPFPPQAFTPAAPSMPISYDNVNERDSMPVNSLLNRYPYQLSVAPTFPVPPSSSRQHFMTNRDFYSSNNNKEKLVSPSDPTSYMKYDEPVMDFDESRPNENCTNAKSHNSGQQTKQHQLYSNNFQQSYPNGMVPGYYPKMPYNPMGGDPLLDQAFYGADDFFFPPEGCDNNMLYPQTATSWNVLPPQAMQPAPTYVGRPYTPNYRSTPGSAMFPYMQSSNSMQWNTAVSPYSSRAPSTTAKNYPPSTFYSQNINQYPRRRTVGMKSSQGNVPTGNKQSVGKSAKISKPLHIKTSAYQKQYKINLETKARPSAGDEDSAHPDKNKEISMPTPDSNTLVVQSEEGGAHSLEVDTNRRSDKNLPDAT
Experimental: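 Universal 'all 10-mer' protein binding microarrays (Agilent AMADID 015681) probed with GST-tagged S. cerevisiae TFs (full-length or DBD) made by in vitro transcription/translation (PURExpress), about 100-200 nM. Bound TF was detected with fluorescent anti-GST. Each ungapped 8-mer (which stands for itself and its reverse complement) is scored by the PBM enrichment score (E-score), a modified Wilcoxon-Mann-Whitney statistic from -0.5 to +0.5, computed with the Universal PBM Analysis Suite. Scale: above 0.35 generally sequence-specific binding.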

Row | Sequence | PBM E-score
1 | GCCCTCAA | -0.23
2 | GATACATC | 0.0608
3 | AGGAAAAA | 0.16
4 | AGTTTCAA | 0.307
5 | CCTCCCCA | 0.329
6 | ACTTTTAG | 0.101
7 | CATTTTAC | 0.254
8 | ACGTCTCA | 0.274
9 | ATATTATG | 0.303
10 | AATAAAAA | 0.229
11 | CTGAGTCA | 0.0791
12 | ATGAGAAC | 0.118
13 | GACTGTAA | -0.0138
14 | ACTGAAAG | 0.175
15 | TAGTGACA | -0.0814
16 | GAAGGTTA | -0.115
17 | AACAAATA | 0.341
18 | AACAAACA | 0.269
19 | CGGACCAA | -0.096
20 | ACTTCCAT | 0.0326
21 | CGGTGAAA | 0.245
22 | CGCCATAA | -0.108
23 | ACCTATGA | -0.21
24 | AAAACGTC | 0.134
25 | AAACTGAA | 0.268

Row | Sequence | PBM E-score
26 | AACCAAAA | 0.324
27 | ACTGTGAT | -0.0243
28 | CTAATAAA | 0.145
29 | CAAATTAA | 0.203
30 | AGTTGAAA | 0.19
31 | ACTTTCAT | -0.0303
32 | CCCAAAGA | 0.18
33 | AGCAGTAG | -0.168
34 | CTTAGCAC | -0.0994
35 | ATTAAACG | 0.155
36 | CCGCCCCA | 0.417
37 | GCTGCGCA | -0.229
38 | CGCGGGTA | 0.0349
39 | AACAAAAC | 0.236
40 | GGCGAGGA | -0.178
41 | AATAATAG | 0.0434
42 | GCCACAGC | -0.299
43 | ACGAAAAG | 0.16
44 | CCTTTTTA | 0.051
45 | GATGAGTA | 0.0183
46 | CTTCGCTC | -0.224
47 | AGATAGAA | -0.0615
48 | ATTCCTAG | 0.0776
49 | TCCACAGA | 0.124
50 | ATTGTTTG | 0.184

Row | Sequence | PBM E-score
51 | AACTGAAC | 0.0813
52 | GCGTTTAC | -0.0566
53 | GAATAATC | 0.00357
54 | CAGGGCCC | -0.148
55 | AAACGTTT | 0.283
56 | CGAAACGA | 0.205
57 | AGGAGCAA | -0.108
58 | AAAACATA | 0.208
59 | GAGCTGGC | -0.0837
60 | GGTGACAA | 0.0614
61 | CAGCGATC | -0.00075
62 | AGCTTGAG | -0.164
63 | ATATTCAT | 0.227
64 | GGGGTGGA | 0.00832
65 | GCGGGGAA | 0.261
66 | GTAAAATA | 0.131
67 | CAATTTAA | 0.2
68 | ACAGGATG | 0.0588
69 | AATAAGAG | 0.0566
70 | CCTCTTTC | -0.0876
71 | TAGTTTCA | 0.36
72 | CCTTGAAA | 0.21
73 | ATCATAAA | 0.0612
74 | TAAATATA | 0.321
75 | TAAACAAA | 0.244

Row | Sequence | PBM E-score
76 | GGATGAAA | 0.395
77 | ACCCTCCC | 0.378
78 | AACTGAAG | 0.158
79 | AAAACCGA | 0.115
80 | AGTTTCTC | -0.0852
81 | AGGGCTTC | -0.0834
82 | CAATGAAA | 0.258
83 | AGCGACTA | -0.043
84 | ACCTCCCA | -0.187
85 | GAATTTCA | -0.0538
86 | AGGGTGGA | -0.218
87 | ATGTTCAC | 0.0173
88 | AAATCTGC | 0.0398
89 | CTTTTATA | 0.0308
90 | ATAAATTA | 0.255
91 | AACTCATG | 0.129
92 | CGAAAAAG | 0.212
93 | GACTGCCA | 0.107
94 | ATTAATTC | 0.308
95 | CCAATCTC | 0.0596
96 | TGATGCAA | 0.137
97 | TCTGAAGA | -0.149
98 | CGATACAA | 0.0267
99 | CTTAATAC | 0.207
100 | CGCAGGCA | -0.062

Row | Sequence | PBM E-score
101 | AAGATCAC | -0.0426
102 | CTGTATCA | 0.207
103 | AACTTAAA | 0.186
104 | ATTTAATG | 0.272
105 | AGCCGGCG | 0.106
106 | ACAACTGG | -0.0989
107 | GCCTGAAA | 0.273
108 | ATAACTCA | 0.044
109 | TGGCCAAA | 0.0505
110 | AAAACAGA | 0.295
111 | AAGTTTCC | 0.11
112 | AAAAGGAA | 0.188
113 | CATTTATC | 0.0356
114 | ACTCCTAA | -0.0995
115 | AAAATTTA | 0.085
116 | CCCTGAAC | 0.0241
117 | AAATATAT | 0.273
118 | CACTTAAA | 0.287
119 | GAGATTGA | 0.0793
120 | GCTTGGGA | -0.164
121 | ACAGAATA | 0.0915
122 | AATGTCAT | 0.0301
123 | GAAAGCTC | -0.201
124 | GTTTTACA | 0.296
125 | ACAATTAA | 0.292

Row | Sequence | PBM E-score
126 | CCTCCCAA | -0.136
127 | CAATATAA | 0.316
128 | ATAAATAG | 0.0906
129 | AAAACAGG | -0.0182
130 | ATATTATC | 0.181
131 | GCATATCA | 0.0522
132 | ATTCCACG | -0.0633
133 | GGTCCTGA | -0.163
134 | AAAAAGAA | 0.289
135 | GTATAAAA | 0.241
136 | GCACGCCA | -0.201
137 | CAACATGA | 0.0787
138 | CGCCAACA | -0.0261
139 | GGTTACAA | 0.284
140 | CCTTATTA | 0.187
141 | GGTAGAAC | -0.101
142 | AGCGTTTA | -0.122
143 | ACCTGTCG | 0.00512
144 | ACTAATAG | 0.0525
145 | ATGATGGG | -0.0865
146 | CGCTGAGC | -0.154
147 | ATATTAAA | 0.29
148 | ATGCTCCA | 0.0506
149 | GTACCTCA | -0.173
150 | CAAAATTA | 0.247

Row | Sequence | PBM E-score
151 | CTTATAAA | 0.223
152 | ATCATTAG | 0.0954
153 | ACAAGTTC | -0.00961
154 | ATTCTGAC | 0.0839
155 | CAACAGCA | 0.021
156 | GTAGCCAC | -0.27
157 | AAACATCA | 0.328
158 | AATTTTTA | 0.283
159 | ATGGACCG | -0.00313
160 | TAATGATA | 0.272
161 | AAATAGAC | -0.0352
162 | TCCGATCA | 0.0466
163 | AAAGTACC | -0.0428
164 | TGCTCACA | -0.148
165 | ACCAAAAC | 0.235
166 | ACCATAAG | -0.16
167 | TAACGTAA | 0.191
168 | ACATTTAA | 0.32
169 | ATGTTCTC | -0.124
170 | CCGTTTTC | 0.133
171 | CCGCGGCC | 0.174
172 | AAACGTTA | 0.0762
173 | AAGGTGAG | 0.00195
174 | GAATGAAC | 0.016
